This passage reports inhibition results from PubChem BioAssay AID1663 (Broad Institute, 2009).

The campaign covered roughly 300,000 compounds. About 660 (0.22%) were called active. For the sample, actives were picked, then their nearest neighbours and some compounds at random. A number with no mark means an inactive call.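 Rule for the calls: active = mean replicate score, as percent of positive control, at or above 50; inconclusive = mean below 50 but at least one replicate at or above 50; inactive = mean and every replicate below 50.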

The term inhibition denotes the change of the read-out against control, counted positive when it falls.

The nature of the experiment: inhibitors of platelet dense granule secretion, primary screen, cell-based, MLPCN, human platelets (AID 1663). Conditions: human platelet-rich plasma, SFLLRN dense granule ATP release, luminescence; stronger effect = higher value;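 compounds screened at 7.5 µM in platelet-rich plasma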.
Regarding `COc1ccccc1NC(=O)Nc1nnc(Cc2ccc(F)cc2)s1`, the inhibition is 1.62%. Consider `CCOC(=O)c1cnc2nc(SCc3ccccc3Cl)[nH]n2c1=O`, for which the inhibition is 3.83%.

`O=[N+]([O-])c1ccc2c(c1)Nc1nc3ccccc3nc1N2`: the inhibition is -4.77%. To `CCN(CC)S(=O)(=O)c1ccc(-c2cn3ccc(C)cc3n2)cc1` belongs 5.08%; to `O=C(Oc1ccc(-c2nc(-c3ccccn3)no2)cc1)c1ccccc1`, 83.2% (active). On to `CC(NC(=O)c1ccccc1C(=O)O)c1ccc(-n2ccnc2)cc1` (stereo not given), for which the inhibition was 13.8%.

`COc1ccc(CCN2C(=O)N(c3ccc(OC)cc3)C(=O)C2CC(=O)Nc2ccc(OC)cc2)cc1` (stereo not given): the inhibition is -2.02%. As for `COc1cccc(C(=O)Nc2ccc(N3CCN(C(=O)c4ccco4)CC3)cc2)c1`, the figure is -47.4%. With `COc1ccc(NC(=O)CC(NC(C)c2ccccc2)C(=O)O)cc1` (stereo not given), the inhibition was -14.9%.

In the case of `COc1cc(/C=N/NC(=O)c2ccc(N3CCCC3=O)cc2)ccc1O`, the inhibition was -4.06%.

In the case of `Cc1ncn2cc(-c3ccc(Cl)cc3Cl)[nH]c(=O)c12`, the inhibition was -3%. Consider `Cc1ccc2c(C)c(C(=O)N(C)CCC3CCCCO3)oc2c1C` (stereo not given), for which the inhibition is 4.71%. As for `CCc1ccc(-c2nc(SCC(=O)NC3CCCC3)n[nH]2)cc1`, the figure is -5.4%; as for `COc1cccc(C(=O)NNC(=O)c2cccc(F)c2)c1`, -6.44%; as for `CCC(C)(C)NC(=O)CN(C(=O)CCC(=O)Nc1cc(C)ccn1)c1ccc2c(c1)OCCO2`, 0.138%. As for `O=C1NNC(c2ccccc2)=N/C1=C\c1ccc(Cl)cc1`, the figure is -15.9%; as for `CC(=O)c1nnn(-c2ccc(Cl)cc2C#N)c1C`, -27.7%. To `Cn1nc(C(F)(F)F)c(C(=O)Nc2cccc(C(F)(F)F)c2)c1SCc1ccc(Cl)cc1` belongs 0.563%.

Consider `CSCCC(NC(=O)COc1ccccc1)C(=O)OCCOc1ccc(F)cc1` (stereo not given), for which the inhibition is -11.3%. To `Cc1c(Cl)cccc1NC(=O)NCc1ccc(C)n1C` belongs -4.12%. To `CC1CCCCN1S(=O)(=O)c1ccc(S(=O)(=O)N(CC(=O)Nc2ccccc2)Cc2cccs2)cc1` (stereo not given) belongs 50.6% (active); to `COc1cc2c(cc1OC)CN(CC(=O)Nc1ccc(F)cc1)CC2`, 7.57%.

Take `Cc1nc2cc(NC(=O)NC3CC3)ccc2n1C`: the inhibition was -7.31%. To `COc1cccc(N2CCN(c3ccc4nnc(CCC(=O)N5CCN(C)CC5)n4n3)CC2)c1` belongs 7.34%; to `O=C(CSc1ccc2nnc(-c3ccccc3)n2n1)N1CCCc2ccccc21`, 17.4%. To `COc1ccc(NC(=O)/C(Cl)=C(/Cl)S(=O)Cc2ccc(C)cc2)cn1` (stereo not given) belongs 59% (active). As to `COc1ccc(-c2cc(-c3ccc(N)cc3)nc(N)c2C#N)cc1OC`, the inhibition is 0.00483%. To `CCN1CCN(C(=O)c2ccc(CN(c3ccc(C)c(C)c3)S(C)(=O)=O)cc2)CC1` belongs 3.03%; to `O=C(Nc1ccn(Cc2ccc(F)cc2)n1)c1ccncc1`, 50.5% (active).

As to `COc1ccc(C(=O)Nc2ccccc2C(=O)NCc2ccco2)cc1`, the inhibition was 12%. As for `CCOC(=O)/C=C/c1ccc(C(F)(F)F)cc1S(=O)(=O)NC(C)(C)C`, the figure is 0.739%; as for `Cc1ccnc(NC(=O)CNC(=O)c2ccccc2)c1`, -2.51%; as for `CCOC(=O)C1C(c2ccc(OC)c(OC)c2)c2c([nH][nH]c2=O)CC1(C)O` (stereo not given), 57.3% (active).

Regarding `Cc1cccc(N=C2NN=C(c3c[nH]c4ccccc34)CS2)c1`, the inhibition is -0.733%.

For `CCN(CC(=O)Nc1ccc(C)c(S(=O)(=O)N(C)C)c1)Cc1ccccc1`, the inhibition was 2.21%. To `CCOC(=O)Cc1cc(=O)[nH]c(/N=C(\N)Nc2ccc(OC)cc2)n1` belongs 8.61%; to `Cc1c(C(=O)NCCN2CCOCC2)sc2nc(-c3ccc(F)cc3)cn12`, 10.4%. Regarding `CN(C)c1nc(=Nc2cccc(Cl)c2)ss1`, the inhibition was -3.66%.

`O=C(Oc1ccc(Br)cc1)c1cccnc1`: the inhibition is 3.93%. To `CCOC(=O)N1CCN(C(=O)c2ccc3c(=O)n(CCc4ccc(OC)c(OC)c4)c(=O)[nH]c3c2)CC1` belongs -6.61%. To `Cc1nn(CC(=O)Nc2ccc3c(c2)OCO3)c(C)c1[N+](=O)[O-]` belongs 11.1%; to `CCOC(=O)/C(N=Nc1cc(C(=O)O)cc(C(=O)O)c1)=C(\O)CCl`, 10.2%. For `COc1ccc(C(=O)OCC(=O)NC(=O)CCSc2ccccc2)cc1`, the inhibition is -1.32%. To `CCOc1ccc(C(=O)Nc2ccc(S(=O)(=O)NCC3CCCO3)cc2)cc1OCC` (stereo not given) belongs -1.27%; to `CC1(c2ccc(Cl)cc2Cl)NC(=O)N(CC(=O)Nc2cccnc2Cl)C1=O` (stereo not given), -2.12%; to `CN(C)NC(=O)C(NC(=O)c1ccc(N)cc1)C12CC3CC(CC(C3)C1)C2` (stereo not given), -0.607%. To `CC(=O)N/C(=C\c1ccccc1)C(=O)OC(C)C(=O)N(C)c1ccccc1` (stereo not given) belongs -1.59%; to `CN=C1S/C(=C\c2c(OC)cc(OC)cc2OC)C(=O)N1C`, 10.3%. For the compound `CCC1CCCCN1C(=S)Nc1ccc(S(=O)(=O)Nc2ncccn2)cc1` (stereo not given), the inhibition was -1.83%. For the compound `O=C(Nc1ccc(Cl)cc1)Nc1ccc(Oc2cccnc2)nc1`, the inhibition is 2.76%. As for `CC(C)Cn1c(=O)c2ccccc2n2c(CCC(=O)NCc3ccccn3)nnc12`, the figure is 3.52%. As for `COc1ccc(C(=O)N2CCCC(C(=O)c3ccccc3OC)C2)cc1OC` (stereo not given), the figure is 2.76%; as for `Cc1ccc(NS(=O)(=O)c2ccc(C(=O)NCCCN3CCOCC3)cc2)cc1`, -3.44%. As to `CC(=O)N1CCN(CC(c2ccccc2)c2ccccc2)CC1`, the inhibition was 7.74%. To `COc1cc2c(cc1OC)/C(=C/C(=O)c1ccc(NC(C)=O)cc1)NCC2` belongs 55.3% (active). On to `O=S(=O)(c1ccccc1)N1CCc2ccccc21`, for which the inhibition is 2.42%.

For the compound `Cc1cc(C(F)(F)F)nn1-c1nc(-c2ccco2)cc(C(F)(F)F)n1`, the inhibition is 0.688%. With `Oc1ccc(CNc2ccccc2O)cc1`, the inhibition was 4.21%. Regarding `COc1ccc(S(=O)(=O)NCCCc2ccccc2)cc1`, the inhibition was 16%. As for `C=CCNCCCCOc1ccccc1`, the figure is 3.06%.
